Results: ChEMBL document CHEMBL3988442, “University of Dundee, Small-Polar-MMV Screening Library” (2021)
For some of these results: Results with a measured potency or affinity are listed apart.

Tests used:
Set-up in all cases: scale not given: direction of the effect not stated beside the values
[1] = target: Protein translocase subunit SecA (Escherichia coli (strain K12)) (UniProt P10408); test: Assay to Identify E. coli SecA ATPase Inhibitors; assay type: functional; conditions: 30 µM
[2] = target: T1, Ubiquitin-activating enzyme e1, putative (Leishmania donovani (strain BPK282A1)) (UniProt E9BSI1); test: Leishmania donovani Ubiquitin Activating Enzyme (LdE1); assay type: functional; conditions: 30 µM
T1 sequence (whole entry): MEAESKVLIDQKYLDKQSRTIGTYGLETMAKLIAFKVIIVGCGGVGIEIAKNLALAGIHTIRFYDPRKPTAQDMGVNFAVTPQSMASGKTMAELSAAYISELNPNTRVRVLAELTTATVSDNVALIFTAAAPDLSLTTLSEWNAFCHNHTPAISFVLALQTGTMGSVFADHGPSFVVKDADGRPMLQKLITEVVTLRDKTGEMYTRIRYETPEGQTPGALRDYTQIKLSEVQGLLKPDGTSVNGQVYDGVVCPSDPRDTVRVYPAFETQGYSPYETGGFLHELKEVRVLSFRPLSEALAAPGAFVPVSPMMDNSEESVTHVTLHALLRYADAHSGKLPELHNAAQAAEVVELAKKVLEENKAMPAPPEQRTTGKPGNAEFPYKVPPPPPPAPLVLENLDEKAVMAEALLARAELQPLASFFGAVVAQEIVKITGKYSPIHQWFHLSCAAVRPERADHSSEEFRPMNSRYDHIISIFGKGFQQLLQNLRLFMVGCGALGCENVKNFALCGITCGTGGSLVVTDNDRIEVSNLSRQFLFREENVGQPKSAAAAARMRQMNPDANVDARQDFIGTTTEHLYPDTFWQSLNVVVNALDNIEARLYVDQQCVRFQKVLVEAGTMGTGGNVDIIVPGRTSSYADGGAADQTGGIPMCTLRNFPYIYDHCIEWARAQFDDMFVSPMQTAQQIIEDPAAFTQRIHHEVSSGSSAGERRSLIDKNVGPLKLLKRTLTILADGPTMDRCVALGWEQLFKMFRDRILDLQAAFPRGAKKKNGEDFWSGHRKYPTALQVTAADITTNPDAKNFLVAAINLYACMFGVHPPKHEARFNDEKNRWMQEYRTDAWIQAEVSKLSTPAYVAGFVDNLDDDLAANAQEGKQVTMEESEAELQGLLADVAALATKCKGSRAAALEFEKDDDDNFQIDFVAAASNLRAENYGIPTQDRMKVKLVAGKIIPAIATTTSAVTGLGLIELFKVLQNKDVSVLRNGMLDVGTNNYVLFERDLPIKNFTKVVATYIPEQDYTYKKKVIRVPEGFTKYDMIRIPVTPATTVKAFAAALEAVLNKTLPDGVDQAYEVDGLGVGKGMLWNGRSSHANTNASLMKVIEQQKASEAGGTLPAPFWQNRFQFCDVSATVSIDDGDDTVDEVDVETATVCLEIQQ

[3] = target: AMP-activated protein kinase, AMPK (Homo sapiens) (UniProt P54646+O43741+P54619+Q9UGJ0+Q9Y478+Q13131+Q9UGI9); test: AMP-dependent Kinase enzyme assay. An in vitro enzyme assay that detects ADP turnover that is directly proportional to AMPK activity. This uses naive AMPK that is activated during the assay with MK-8722; assay type: functional; conditions: 30 µM
[4] = target: Sialic acid-binding Ig-like lectin 9 (Homo sapiens) (UniProt Q9Y336); test: Hs-Siglec9 ALPHAscreen SOP 20170721; conditions: 10 µM
Trypanosoma cruzi = test: Trypanosoma cruzi phosphomannomutase and mannose-1-phosphate guanylyltransferase assay; assay type: functional; conditions: 10 µM
[5] = target: T2, Arginase-2, mitochondrial (Homo sapiens) (UniProt P78540); test: in vitro enzyme assay to detect the production of urea directly proportional to the activity of Arginase II; assay type: functional; conditions: 33.3 µM; also: in the data most compounds retested in dose-response had high values
T2 sequence (whole entry): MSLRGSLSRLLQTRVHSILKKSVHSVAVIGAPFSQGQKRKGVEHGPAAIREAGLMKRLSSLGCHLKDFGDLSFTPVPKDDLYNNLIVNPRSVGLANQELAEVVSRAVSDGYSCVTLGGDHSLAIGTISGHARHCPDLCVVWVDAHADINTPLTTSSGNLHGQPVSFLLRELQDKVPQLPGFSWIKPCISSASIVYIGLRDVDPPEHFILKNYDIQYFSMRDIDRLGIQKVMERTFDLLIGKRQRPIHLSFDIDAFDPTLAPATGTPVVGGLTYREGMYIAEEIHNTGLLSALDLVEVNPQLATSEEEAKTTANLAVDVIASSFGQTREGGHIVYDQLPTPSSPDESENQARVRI

[6] = target: T3, Proteasome subunit beta (Trypanosoma cruzi) (UniProt O96673); test: Trypanosoma cruzi proteasome chymotrypsin-like activity (TcProtChymo) assay.; also: in the data most compounds retested in dose-response had high values; assay type: functional; conditions: 9.37 µM
T3 sequence (whole entry): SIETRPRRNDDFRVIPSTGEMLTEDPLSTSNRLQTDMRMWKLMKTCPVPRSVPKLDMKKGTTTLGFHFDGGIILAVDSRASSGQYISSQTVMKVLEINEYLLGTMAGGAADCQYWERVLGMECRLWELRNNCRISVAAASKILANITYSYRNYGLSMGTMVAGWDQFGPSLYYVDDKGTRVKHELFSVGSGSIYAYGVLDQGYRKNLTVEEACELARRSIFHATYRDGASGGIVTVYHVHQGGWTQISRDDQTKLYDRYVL

Homo sapiens = species: Homo sapiens; test: To identify inhibition of the IFN signalling (Jak-Stat) pathway via expression of an eGFP reporter gene under the control of an IFN-stimulated response element (ISRE) containing MxA promoter.; assay type: functional; conditions: 30 µM
[7] = target: T4, Tyrosyl-tRNA synthetase, putative (Trypanosoma cruzi (strain CL Brener)) (UniProt Q4DSP6); test: Trypanosoma cruzi tyrosyl tRNA synthetase (TcYRS) _High Tyrosine SOP; assay type: functional; conditions: 30 µM; also: in the data most compounds retested in dose-response had high values
T4 sequence (whole entry): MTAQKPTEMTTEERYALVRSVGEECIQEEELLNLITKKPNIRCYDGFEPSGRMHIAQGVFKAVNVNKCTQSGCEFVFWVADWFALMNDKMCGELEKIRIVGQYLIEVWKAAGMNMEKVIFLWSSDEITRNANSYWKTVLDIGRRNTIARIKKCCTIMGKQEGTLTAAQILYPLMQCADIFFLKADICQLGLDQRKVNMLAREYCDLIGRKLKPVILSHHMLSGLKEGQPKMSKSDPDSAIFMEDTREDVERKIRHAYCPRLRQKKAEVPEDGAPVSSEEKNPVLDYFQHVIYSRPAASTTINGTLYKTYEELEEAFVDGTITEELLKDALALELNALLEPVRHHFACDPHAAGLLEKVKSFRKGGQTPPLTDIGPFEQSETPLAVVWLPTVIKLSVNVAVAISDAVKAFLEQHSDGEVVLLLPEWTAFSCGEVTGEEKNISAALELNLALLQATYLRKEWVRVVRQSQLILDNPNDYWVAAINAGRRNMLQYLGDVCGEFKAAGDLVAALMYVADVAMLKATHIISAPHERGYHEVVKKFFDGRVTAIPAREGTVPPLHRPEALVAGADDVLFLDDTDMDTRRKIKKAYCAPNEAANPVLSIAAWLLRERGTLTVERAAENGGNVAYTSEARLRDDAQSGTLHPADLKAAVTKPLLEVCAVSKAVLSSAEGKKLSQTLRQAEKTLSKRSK

[8] = target: T4, Tyrosyl-tRNA synthetase, putative (Trypanosoma cruzi (strain CL Brener)); test: Trypanosoma cruzi tyrosyl tRNA synthetase (TcYRS) SOP; assay type: functional; conditions: 30 µM
[9] = target: Chromo domain-containing protein 1 (Saccharomyces cerevisiae (strain ATCC 204508 / S288c) (Baker's yeast)) (UniProt P32657); test: ScCHD-1 Enzyme Inhibition Assay; assay type: functional; conditions: 30 µM; also: in the data most compounds retested in dose-response had high values
Sequence of Chromo domain-containing protein 1 (Saccharomyces cerevisiae (strain ATCC 204508 / S288c) (Baker's yeast)) (P32657 whole entry, the tested form may be a part): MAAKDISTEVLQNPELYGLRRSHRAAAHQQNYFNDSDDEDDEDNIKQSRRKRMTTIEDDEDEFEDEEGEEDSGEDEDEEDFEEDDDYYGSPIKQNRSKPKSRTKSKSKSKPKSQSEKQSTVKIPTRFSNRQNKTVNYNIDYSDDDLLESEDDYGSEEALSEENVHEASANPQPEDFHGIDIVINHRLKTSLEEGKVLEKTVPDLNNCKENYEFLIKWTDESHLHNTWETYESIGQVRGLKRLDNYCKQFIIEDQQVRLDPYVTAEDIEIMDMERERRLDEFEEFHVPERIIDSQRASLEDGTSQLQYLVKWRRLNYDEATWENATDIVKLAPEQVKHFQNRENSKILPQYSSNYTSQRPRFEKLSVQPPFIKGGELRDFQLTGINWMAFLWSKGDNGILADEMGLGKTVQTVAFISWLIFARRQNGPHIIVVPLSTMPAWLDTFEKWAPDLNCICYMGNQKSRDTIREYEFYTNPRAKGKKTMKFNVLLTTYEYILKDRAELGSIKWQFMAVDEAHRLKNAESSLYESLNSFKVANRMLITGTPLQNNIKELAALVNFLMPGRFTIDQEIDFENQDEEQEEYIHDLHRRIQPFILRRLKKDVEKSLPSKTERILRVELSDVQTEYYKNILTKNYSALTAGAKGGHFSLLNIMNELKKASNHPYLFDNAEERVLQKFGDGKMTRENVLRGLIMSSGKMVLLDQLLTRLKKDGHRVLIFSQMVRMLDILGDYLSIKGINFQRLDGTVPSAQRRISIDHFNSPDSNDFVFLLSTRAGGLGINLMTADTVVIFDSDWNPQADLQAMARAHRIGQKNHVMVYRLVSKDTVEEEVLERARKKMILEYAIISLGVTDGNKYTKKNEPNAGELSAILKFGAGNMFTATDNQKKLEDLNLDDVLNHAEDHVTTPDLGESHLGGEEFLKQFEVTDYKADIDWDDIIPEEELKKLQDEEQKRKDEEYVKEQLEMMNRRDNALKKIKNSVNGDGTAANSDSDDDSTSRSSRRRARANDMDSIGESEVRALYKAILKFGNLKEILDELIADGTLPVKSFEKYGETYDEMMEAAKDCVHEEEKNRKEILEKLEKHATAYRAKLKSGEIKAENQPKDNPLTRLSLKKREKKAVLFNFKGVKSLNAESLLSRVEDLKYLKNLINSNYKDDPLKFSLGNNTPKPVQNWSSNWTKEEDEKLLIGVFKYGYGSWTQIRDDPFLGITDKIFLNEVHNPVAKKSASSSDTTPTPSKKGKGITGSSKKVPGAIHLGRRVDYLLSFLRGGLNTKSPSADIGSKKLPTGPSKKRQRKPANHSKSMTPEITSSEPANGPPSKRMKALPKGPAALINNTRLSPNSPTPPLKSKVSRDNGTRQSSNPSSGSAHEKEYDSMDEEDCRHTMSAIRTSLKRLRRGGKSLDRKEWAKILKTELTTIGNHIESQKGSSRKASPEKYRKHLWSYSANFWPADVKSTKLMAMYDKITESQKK

Sequence of Protein translocase subunit SecA (Escherichia coli (strain K12)) (P10408 whole entry): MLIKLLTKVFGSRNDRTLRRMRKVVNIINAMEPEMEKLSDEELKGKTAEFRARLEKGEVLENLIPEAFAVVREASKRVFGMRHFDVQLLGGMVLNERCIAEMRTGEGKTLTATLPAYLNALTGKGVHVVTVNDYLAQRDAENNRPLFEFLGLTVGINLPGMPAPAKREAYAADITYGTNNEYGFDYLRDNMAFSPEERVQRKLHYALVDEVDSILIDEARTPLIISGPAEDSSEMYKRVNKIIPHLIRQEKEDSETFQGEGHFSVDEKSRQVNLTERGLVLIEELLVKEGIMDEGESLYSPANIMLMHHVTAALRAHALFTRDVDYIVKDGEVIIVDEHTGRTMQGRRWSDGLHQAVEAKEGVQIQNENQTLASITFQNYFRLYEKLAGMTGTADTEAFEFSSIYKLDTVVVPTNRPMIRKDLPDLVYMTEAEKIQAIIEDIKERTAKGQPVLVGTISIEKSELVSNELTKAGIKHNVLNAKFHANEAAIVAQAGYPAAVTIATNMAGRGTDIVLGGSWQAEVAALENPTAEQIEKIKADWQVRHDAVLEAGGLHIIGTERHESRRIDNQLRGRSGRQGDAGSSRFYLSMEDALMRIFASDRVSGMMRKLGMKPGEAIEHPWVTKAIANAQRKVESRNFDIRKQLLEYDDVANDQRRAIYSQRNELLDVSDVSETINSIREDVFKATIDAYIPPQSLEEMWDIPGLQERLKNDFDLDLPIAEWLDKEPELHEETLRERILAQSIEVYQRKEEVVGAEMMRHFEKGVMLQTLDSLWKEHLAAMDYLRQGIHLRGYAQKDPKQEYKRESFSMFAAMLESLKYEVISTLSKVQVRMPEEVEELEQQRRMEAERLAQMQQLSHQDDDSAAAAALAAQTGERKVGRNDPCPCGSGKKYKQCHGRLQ
Sequence of Sialic acid-binding Ig-like lectin 9 (Homo sapiens) (Q9Y336 whole entry): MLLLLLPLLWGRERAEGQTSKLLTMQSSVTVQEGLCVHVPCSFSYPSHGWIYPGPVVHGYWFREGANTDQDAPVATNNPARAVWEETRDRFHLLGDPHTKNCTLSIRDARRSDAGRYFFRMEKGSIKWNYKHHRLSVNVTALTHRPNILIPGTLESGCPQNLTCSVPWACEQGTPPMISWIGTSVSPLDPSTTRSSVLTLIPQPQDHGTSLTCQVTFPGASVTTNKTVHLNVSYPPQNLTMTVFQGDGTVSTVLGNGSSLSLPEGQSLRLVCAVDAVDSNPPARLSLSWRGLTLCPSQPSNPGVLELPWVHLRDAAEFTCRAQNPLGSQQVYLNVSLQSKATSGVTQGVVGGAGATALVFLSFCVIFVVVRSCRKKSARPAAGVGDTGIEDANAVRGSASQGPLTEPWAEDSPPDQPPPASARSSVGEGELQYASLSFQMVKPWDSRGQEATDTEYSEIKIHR

Row | SMILES | Percent Effect [1] [%] | Percent Effect [2] [%] | Percent Effect [3] [%] | Percent Effect [4] [%] | Percent Effect (Trypanosoma cruzi) [%] | Percent Effect [5] [%] | Percent Effect [6] [%] | Percent Effect (Homo sapiens) [%] | Percent Effect [7] [%] | Percent Effect [8] [%] | Percent Effect [9] [%]
1 | Cc1nn(C)c(C)c1NC(=O)CN1CCc2c(nc(C(C)C)n2C)C1 | -0.874 | 8.11 | -7.75 | 18.4 | 7.34 | 12.9 | 7.93 | 22.8 | 5.82 | 14.6 | -2.17
2 | Cc1ncsc1C(=O)NCCSCCCO | 1.26 | 16.2 | -5.95 | -2.14 | 1.02 | -1.29 | 15.4 | -0.639 | 4.95 | 15.8 | -4.16
3 | Cc1nnc2n1CCN(CCS(=O)(=O)c1ccccc1)C2 | -2.96 | 15.6 | 2.16 | 8.34 | 1.69 | -3.2 | -2.03 | 27.6 | 2.91 | 14.6 | -8
4 | O=C(NCc1ccc(OCC2CC2)nc1)c1c(F)cccc1F | -0.518 | 2.63 | 4.21 | -0.689 | -5.16 | -11.8 | 15.1 | 11.7 | 3.19 | 7.79 | -4.74
5 | Cc1cc(C)n(CC2CN(CCOc3cccc(F)c3)CCO2)n1 (configuration not stated) | -4.88 | 7.89 | 0.382 | 4.47 | 1.59 | -3.24 | 1.1 | 24.5 | 4.43 | 16.1 | -3.81
6 | Cc1ccsc1[C@@H]1CCN(C(=O)CCC(=O)N2CCCCCC2)C[C@H]1O | -3.23 | 6.94 | -7.07 | -3.16 | 1.46 | -1.32 | 4.91 | -6.38 | 5.26 | 10.3 | -2.41
7 | c1ccc(-n2cc(CN3CCCC(Cn4cncn4)C3)nn2)cc1 (configuration not stated) | -2.56 | 3.8 | 7.41 | 3.66 | -3.79 | -0.215 | 15.4 | 12.2 | 7.29 | 12.7 | -25.5
8 | CCN(Cc1ccc(OC)c(F)c1)C(=O)c1ccc(C)[nH]c1=O | -3.17 | 10.5 | 2.62 | 9.42 | -0.188 | 2.3 | 4.68 | 8.35 | 8.33 | 19.5 | -8.67
9 | Cc1cc2nc(SCC(=O)N3CCOCC3)n(CC(C)C)c(=O)c2[nH]1 | 2.16 | 13.2 | 2.03 | -4.31 | -4.77 | 11.8 | 18.3 | -10.6 | -1.06 | 10.4 | -2.79
10 | OCC1CCCN1c1cc(N2CCc3ccccc3C2)ncn1 (configuration not stated) | -5.73 | 5.2 | -4.03 | -9.93 | 8.13 | -6.95 | 7.84 | -3.87 | 3.81 | 14.1 | -20.3
11 | NCc1cnn(-c2ccccc2C(=O)NCc2ccncc2)c1 | -3.81 | 6.76 | 13.5 | -2.83 | -2.96 | -0.232 | 6.08 | 6.53 | 3.23 | 11.7 | -5.06
12 | Cc1ccc2c(n1)N(CCN(C)C)CCN(C(=O)c1ccc[nH]1)C2 | -0.711 | 10.7 | 6.26 | -13 | -8.07 | 1.63 | 18.6 | -6.38 | 1.06 | 3.85 | -1.69
13 | O=C(NCCc1cccc(O)c1)NC1CCN(c2ccccc2)C1=O (configuration not stated) | -7.43 | 0 | 2.02 | -1.23 | -2.82 | 1.04 | 11.7 | -6.77 | -1.64 | 1.24 | -4.31
14 | c1cnc(N2CCC3(COCc4cnc(-c5cccnc5)nc43)C2)nc1 (configuration not stated) | -3.71 | -2.7 | 12.2 | -3.8 | -1.86 | -5.41 | 1.11 | 3.84 | -1.08 | -10.3 | -4.41
15 | O=C(c1ncccn1)N1C[C@H]2CCC[C@@]2(COCC2CCOCC2)C1 | -5.07 | 10.8 | 1.99 | -7.31 | 6.16 | -0.319 | 19.9 | 25.2 | 6.49 | 15.4 | 2.35
16 | COCCN(C)CCN1CC2(CCN(C(=O)C3CCOC3)CC2)OC1=O (configuration not stated) | -4.65 | 18.2 | 9.58 | 7.65 | 5.21 | -12.4 | 23.1 | 6.21 | 7.53 | 18.5 | -7.01
17 | NC(=O)CSCCC(=O)N1CCCC1c1ccsc1 (configuration not stated) | -2.98 | 1.39 | -4.14 | 8.9 | 4.76 | 19 | 4.74 | 13.9 | 3.16 | 7.69 | -1.44
